From PubChem BioAssay (NCATS)
Records with an inconclusive call do not appear. Activity calls are given as the source filed them. The call rests on the fitted dose curve; in most records, active means well fitted inhibition curve with a large enough effect; inconclusive means small, poorly fitted or top-dose-only effect; inactive means flat fitted curve, though single readings scatter.

Key:
Experiment in all cases: Cytotoxic Profiling of Annotated Libraries Using Quantitative High-Throughput Screening (AID 1296008); further: nearly all actives have a fitted effect of over 60% in size
Conditions in all cases: Five cell lines viability, CellTiter-Glo ATP luminescence, 48-72 h; max response: stronger effect = lower value
[1] = test system: CRL-7250
In short: (§1)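 Cytotoxicity was measured as CellTiter-Glo ATP luminescence, read after 10 min at room temperature. Compound treatment of the cells lasted 48 or 72 hr at 37 degrees Celsius in a qHTS format.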

[2] = test system: HEK293
In short: as §1

[3] = test system: HaCat
In short: as §1

[4] = test system: KB-3-1
In short: as §1

[5] = test system: NIH3T3
In short: as §1

Measured: max response
On the % scale 0 is the no-effect control and ±100 the full control effect.

CC1OC(OCC2OC(OC3CCC4(C)C(CCC5(C)C4CC=C4C6CC(C)(C)CCC6(C(=O)OC6OC(CO)C(O)C(O)C6O)CCC45C)C3(C)CO)C(O)C(O)C2O)C(O)C(O)C1O (stereo not given)
inactive: [1] -3.44% | [2] -5.12% | [3] 2.13% | [4] 9.22% | [5] 0.258%

C=C(C(=O)O)[C@@H]1CC[C@@]2(C)CC[C@H](O)[C@@]2(C(C)=O)C1
inactive: [1] | [2] -2.38% | [3] -0.694% | [4] 2.3% | [5] -3.95%

C=C[C@H]1[C@H](O[C@@H]2O[C@H](CO)[C@@H](O)[C@H](O)[C@H]2O)OC=C(C(=O)OC)[C@H]1C/C=C(/C=O)[C@@H]1C(C(=O)OC)=CO[C@@H](O[C@@H]2O[C@H](CO)[C@@H](O)[C@H](O)[C@H]2O)[C@@H]1C=C
inactive: [1] -8.61% | [2] -29.3% | [3] -4.96% | [4] 1.41% | [5] 4.13%
